Data: the supplement of paper PMC10849652
Of roughly 7,900 targets only a part is listed; those with a hit were picked by preference. About 0.6% of all pairs of compound and target were hits.

Each target was assayed with C1COCCN1CCN2C3=CC=CC=C3N=C2NC(=O)C4=CC(=CC=C4)[N+](=O)[O-] [IRAK-1-4 Inhibitor I] (assay: log2 fold change, soluble protein after heating vs DMSO (PISA); higher = thermal stabilisation; K562 cells, 10 uM, 30 min; active = over 0.2 and 3.5 SD of the protein, either way, in both replicates (recomputed)).
In short: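 K562 cells at 2×10^6 cells/mL were exposed to 10 μM compound for 30 min, then aliquots were heated for 3 min across 48°C-58°C, pooled, and extracted in PBS containing 0.5% NP-40 at 4°C. The supernatant after 21,000xg for 90 min was taken as soluble protein and measured by TMTpro 16plex LC-MS/MS with channel sums equalised. Thermal stability is reported relative to control samples, with values from duplicates. Fold changes are given on a log2 scale.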

Sequence of UniProt Q99541 (Q99541 whole entry, looked up): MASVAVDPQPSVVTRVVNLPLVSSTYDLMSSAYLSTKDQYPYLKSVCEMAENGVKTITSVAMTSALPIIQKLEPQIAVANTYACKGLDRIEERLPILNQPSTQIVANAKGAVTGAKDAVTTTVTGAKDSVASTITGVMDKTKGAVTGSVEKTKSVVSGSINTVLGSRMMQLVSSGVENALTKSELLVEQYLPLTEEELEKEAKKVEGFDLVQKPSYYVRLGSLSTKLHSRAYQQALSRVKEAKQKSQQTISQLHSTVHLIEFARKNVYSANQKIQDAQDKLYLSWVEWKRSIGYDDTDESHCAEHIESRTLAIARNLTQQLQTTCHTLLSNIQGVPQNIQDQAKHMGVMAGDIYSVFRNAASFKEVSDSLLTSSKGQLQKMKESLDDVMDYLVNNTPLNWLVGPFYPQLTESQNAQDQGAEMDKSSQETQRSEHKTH
Sequence of UniProt P28072 (P28072 whole entry, looked up): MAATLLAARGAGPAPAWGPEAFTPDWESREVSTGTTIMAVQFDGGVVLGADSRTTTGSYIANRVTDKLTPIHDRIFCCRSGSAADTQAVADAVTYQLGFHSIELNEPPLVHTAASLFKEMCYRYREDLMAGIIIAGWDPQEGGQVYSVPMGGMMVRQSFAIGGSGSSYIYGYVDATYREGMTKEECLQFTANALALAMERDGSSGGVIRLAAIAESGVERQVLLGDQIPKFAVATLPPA
Sequence of UniProt P35227 (P35227 whole entry, looked up): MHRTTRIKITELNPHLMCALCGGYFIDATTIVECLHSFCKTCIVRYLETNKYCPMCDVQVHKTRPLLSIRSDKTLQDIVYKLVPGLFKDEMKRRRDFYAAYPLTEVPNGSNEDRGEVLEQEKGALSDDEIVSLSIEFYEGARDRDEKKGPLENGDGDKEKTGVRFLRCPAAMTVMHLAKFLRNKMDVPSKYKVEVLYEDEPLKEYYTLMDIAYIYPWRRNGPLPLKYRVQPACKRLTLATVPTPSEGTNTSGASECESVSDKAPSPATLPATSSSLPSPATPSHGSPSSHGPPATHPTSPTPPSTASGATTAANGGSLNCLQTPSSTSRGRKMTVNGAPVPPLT
Sequence of UniProt Q00577 (Q00577 whole entry, looked up): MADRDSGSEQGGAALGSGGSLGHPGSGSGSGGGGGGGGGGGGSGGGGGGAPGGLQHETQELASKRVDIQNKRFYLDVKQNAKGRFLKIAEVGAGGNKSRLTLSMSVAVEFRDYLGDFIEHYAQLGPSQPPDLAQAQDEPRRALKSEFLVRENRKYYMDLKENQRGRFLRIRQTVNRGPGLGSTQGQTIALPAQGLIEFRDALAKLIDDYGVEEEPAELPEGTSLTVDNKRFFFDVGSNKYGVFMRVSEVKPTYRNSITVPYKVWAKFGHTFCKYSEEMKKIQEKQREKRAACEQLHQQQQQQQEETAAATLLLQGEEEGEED
Sequence of UniProt Q5VTL8 (Q5VTL8 whole entry, looked up): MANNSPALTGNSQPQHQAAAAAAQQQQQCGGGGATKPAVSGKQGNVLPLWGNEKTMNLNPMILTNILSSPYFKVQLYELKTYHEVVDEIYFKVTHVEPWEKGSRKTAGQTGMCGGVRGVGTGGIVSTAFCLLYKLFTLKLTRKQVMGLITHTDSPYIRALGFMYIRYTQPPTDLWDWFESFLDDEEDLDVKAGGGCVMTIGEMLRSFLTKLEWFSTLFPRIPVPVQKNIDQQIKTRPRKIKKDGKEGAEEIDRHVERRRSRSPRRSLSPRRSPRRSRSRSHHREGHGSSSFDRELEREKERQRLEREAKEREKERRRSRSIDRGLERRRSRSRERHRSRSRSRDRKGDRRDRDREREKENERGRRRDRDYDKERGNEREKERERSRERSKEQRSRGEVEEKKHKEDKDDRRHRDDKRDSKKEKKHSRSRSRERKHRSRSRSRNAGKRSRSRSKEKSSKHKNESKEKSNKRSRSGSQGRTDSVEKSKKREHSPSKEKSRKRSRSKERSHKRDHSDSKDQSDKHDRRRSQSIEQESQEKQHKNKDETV
Sequence of UniProt Q04759 (Q04759 whole entry, looked up): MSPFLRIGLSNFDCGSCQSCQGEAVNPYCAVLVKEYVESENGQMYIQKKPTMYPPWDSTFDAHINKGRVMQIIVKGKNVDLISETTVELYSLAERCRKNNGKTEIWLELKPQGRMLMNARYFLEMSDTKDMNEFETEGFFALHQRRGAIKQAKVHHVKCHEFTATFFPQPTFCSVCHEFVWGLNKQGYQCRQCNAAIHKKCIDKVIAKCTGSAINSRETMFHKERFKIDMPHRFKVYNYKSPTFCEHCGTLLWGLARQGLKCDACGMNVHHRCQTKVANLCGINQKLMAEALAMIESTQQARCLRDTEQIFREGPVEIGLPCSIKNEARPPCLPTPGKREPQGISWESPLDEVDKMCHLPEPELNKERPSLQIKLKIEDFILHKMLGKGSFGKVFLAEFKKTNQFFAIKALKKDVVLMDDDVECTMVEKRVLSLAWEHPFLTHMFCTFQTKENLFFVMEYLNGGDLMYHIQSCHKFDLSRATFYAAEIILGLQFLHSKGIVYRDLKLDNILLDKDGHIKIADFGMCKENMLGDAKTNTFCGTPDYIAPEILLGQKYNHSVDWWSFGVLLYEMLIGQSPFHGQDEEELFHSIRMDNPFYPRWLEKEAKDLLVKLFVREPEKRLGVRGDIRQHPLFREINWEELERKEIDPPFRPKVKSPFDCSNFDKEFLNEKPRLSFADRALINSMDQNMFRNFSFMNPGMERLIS
Sequence of UniProt O00231 (O00231 whole entry, looked up): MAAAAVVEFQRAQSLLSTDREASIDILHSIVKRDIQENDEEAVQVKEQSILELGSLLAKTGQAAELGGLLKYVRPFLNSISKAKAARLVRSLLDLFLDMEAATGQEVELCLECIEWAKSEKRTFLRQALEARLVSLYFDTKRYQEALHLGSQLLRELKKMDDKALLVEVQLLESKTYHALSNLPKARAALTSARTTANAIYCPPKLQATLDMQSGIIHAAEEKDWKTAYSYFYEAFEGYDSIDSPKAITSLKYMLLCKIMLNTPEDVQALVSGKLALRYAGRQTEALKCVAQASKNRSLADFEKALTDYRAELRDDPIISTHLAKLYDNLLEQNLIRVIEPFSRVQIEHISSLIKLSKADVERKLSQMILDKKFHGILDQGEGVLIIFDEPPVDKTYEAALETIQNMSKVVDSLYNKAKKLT
Sequence of UniProt P42785 (P42785 whole entry, looked up): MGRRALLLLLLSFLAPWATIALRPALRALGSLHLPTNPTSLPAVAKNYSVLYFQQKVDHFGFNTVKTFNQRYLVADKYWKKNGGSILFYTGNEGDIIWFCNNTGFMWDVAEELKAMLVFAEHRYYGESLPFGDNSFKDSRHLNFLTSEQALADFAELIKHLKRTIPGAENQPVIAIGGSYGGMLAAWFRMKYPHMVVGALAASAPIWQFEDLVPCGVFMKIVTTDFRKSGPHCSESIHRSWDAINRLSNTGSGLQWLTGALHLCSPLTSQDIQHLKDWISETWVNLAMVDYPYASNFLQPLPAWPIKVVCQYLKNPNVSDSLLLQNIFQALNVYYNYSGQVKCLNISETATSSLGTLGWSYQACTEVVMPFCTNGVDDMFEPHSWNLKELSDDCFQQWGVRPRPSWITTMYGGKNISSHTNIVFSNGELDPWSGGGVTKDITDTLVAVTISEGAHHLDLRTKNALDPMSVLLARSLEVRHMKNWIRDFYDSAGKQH
Sequence of UniProt Q15111 (Q15111 whole entry, looked up): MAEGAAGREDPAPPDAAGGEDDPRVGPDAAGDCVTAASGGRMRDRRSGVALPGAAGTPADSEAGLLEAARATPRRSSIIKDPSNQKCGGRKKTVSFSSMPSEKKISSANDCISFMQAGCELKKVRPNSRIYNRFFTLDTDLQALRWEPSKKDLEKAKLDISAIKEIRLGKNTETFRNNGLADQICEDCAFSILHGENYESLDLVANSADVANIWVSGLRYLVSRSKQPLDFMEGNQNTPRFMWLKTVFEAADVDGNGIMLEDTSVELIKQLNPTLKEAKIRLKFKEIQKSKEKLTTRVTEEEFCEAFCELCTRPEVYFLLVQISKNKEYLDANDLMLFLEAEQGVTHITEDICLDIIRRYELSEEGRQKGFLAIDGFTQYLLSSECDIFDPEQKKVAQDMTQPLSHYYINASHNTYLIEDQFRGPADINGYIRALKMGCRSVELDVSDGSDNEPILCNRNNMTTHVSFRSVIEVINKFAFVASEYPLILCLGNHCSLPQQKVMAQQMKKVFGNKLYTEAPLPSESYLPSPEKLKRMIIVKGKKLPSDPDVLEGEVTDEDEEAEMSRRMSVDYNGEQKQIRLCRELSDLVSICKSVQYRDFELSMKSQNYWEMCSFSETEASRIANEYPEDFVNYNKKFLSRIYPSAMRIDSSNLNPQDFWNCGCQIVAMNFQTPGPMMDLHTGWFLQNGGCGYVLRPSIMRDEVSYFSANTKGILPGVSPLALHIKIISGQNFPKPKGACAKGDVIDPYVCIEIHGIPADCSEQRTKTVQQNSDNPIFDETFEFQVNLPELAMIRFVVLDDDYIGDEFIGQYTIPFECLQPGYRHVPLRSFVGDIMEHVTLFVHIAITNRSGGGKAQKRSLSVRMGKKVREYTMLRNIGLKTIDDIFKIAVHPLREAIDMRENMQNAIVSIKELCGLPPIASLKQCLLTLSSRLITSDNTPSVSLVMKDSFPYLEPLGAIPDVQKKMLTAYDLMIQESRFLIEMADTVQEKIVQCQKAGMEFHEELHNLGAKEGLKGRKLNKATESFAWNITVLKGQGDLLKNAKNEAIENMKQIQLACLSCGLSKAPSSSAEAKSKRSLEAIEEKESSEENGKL
Sequence of UniProt P06454 (P06454 whole entry, looked up): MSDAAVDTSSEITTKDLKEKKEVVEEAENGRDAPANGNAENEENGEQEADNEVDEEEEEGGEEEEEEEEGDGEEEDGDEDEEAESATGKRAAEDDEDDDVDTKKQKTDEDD
Sequence of UniProt Q12974 (Q12974 whole entry, looked up): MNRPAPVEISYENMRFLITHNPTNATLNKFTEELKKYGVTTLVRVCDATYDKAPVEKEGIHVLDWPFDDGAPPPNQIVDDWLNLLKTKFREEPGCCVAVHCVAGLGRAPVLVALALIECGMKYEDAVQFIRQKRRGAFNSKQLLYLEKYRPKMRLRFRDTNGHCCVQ

log2 fold change, inactive:
PLIN2 (UniProt Q99541) 0.058
PCGF2 (UniProt P35227) -0.077
PRKAR1B (UniProt P31321) 0.005
PSMB6 (UniProt P28072) -0.007
PGGHG (UniProt Q32M88) 0.018
PTGFRN (UniProt Q9P2B2) 0.009
PLCL1 (UniProt Q15111) -0.007
PURA (UniProt Q00577) -0.151
PPT1 (UniProt P50897) 0.041
PKN2 (UniProt Q16513) -0.017
PTPMT1 (UniProt Q8WUK0) 0.018
PTMA (UniProt P06454) 0.034
POGLUT1 (UniProt Q8NBL1) -0.032
POLR2C (UniProt P19387) -0.041
PRPF38B (UniProt Q5VTL8) -0.158
PSMA3 (UniProt P25788) -0.027
PJA2 (UniProt O43164) 0.061
PTP4A2 (UniProt Q12974) 0.019
PCYT1B (UniProt Q9Y5K3) 0.014
PPP1R14A (UniProt Q96A00) 0.041
PIK3CB (UniProt P42338) -0.051
POLD3 (UniProt Q15054) -0.013
PSMD11 (UniProt O00231) -0.048
PMM1 (UniProt Q92871) -0.06
PIP4P2 (UniProt Q8N4L2) -0.027
PIGT (UniProt Q969N2) -0.016
POLR2I (UniProt P36954) 0.045
PPP6R1 (UniProt Q9UPN7) 0
PRKCQ (UniProt Q04759) 0.004
POLR1A (UniProt O95602) 0.06
PRPSAP2 (UniProt O60256) 0.02
PSME4 (UniProt Q14997) 0.003
PPM1G (UniProt O15355) -0.095
PRKAR2B (UniProt P31323) -0.038
PKN1 isoform 2 (UniProt Q16512) -0.014
PRCP (UniProt P42785) 0.04
